The source of these data is PubChem BioAssay (Tox21).

“And” between values parts separate entries of the source, which are not always exact repeats. Equal entries are not always repeated. Inconclusive results are not listed. Where a call stands in place of a potency, no number is given. The source made the active and inactive calls. Unless noted, calls come from the whole dose curve; as a rule, active = well fitted cell-killing curve with a large enough effect in the repeat runs; inconclusive = weak or mixed curves, or effect the other way; inactive = flat fitted curve, though single readings scatter.
Potency is the fitted concentration of half-maximal effect.

For the first test, the target named is Estrogen receptor beta (Homo sapiens) (UniProt Q92731). Description: qHTS assay to identify small molecule antagonists of the estrogen receptor beta (ER-beta) signaling pathway (AID 1259378; active = well fitted inhibition curve with a large enough effect in the signal ratio in the repeat runs, not every such curve was filed as active; the % refers to the signal ratio). Particulars: ER-beta-UAS-bla HEK293T, beta-lactamase FRET ratio, 16 h; series mostly up to 92.4 µM. The procedure, abridged: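 Antagonist mode: compounds added to beta-lactamase reporter HEK293T ER-beta-UAS cells stimulated with E2 (1nM final), 16 hr at 37C. LiveBLAzer B/G FRET substrate, 2 hours room temperature, fluorescence read-out.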
Chain of Estrogen receptor beta (Homo sapiens) (Q92731 whole entry, looked up): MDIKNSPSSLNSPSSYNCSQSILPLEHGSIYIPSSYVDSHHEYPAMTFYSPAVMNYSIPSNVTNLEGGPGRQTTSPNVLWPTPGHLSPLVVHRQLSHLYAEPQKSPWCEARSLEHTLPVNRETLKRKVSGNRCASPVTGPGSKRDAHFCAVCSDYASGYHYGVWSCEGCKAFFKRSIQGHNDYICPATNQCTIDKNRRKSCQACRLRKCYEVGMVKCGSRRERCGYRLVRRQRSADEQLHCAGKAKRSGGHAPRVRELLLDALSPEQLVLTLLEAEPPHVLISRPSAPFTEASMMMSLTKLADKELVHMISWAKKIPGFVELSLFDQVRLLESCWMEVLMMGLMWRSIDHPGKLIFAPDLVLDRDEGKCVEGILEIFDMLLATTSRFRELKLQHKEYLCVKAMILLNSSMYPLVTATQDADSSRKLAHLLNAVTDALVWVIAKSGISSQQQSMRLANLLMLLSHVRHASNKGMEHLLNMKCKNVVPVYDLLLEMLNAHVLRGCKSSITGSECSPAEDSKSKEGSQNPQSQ
Turning to `S=C=NCCc1ccccc1`, the Potency was 30.7 µM (active).

Take `C#CCC1=C(C)C(OC(=O)C2C(C=C(C)C)C2(C)C)CC1=O` (configuration not stated): the Potency was 60.7 µM (active).

Consider `COCCC#N`, for which the Potency entry is “inactive”.

System in a further test: not listed separately
Kind of test: qHTS assay to identify small molecule agonists of the androgen receptor (AR) signaling pathway in the presence of an antagonist - cell viability counter screen (AID 1259379). Note: nearly all actives have a fitted effect of over 25% in size. The following applies: MDA-kb2 viability, CellTiter-Fluor, 16 h; series mostly up to 92.4 µM. The procedure, abridged: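 In MDA-kb2 cells (human breast carcinoma, MMTV-luciferase), compounds at 15 concentrations plus 3.0uM nilutamide; 16 hr, 37C, 0% CO2; CellTiter-Fluor fluorescence read for viability.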
In general terms: Quantitative high-throughput screening tests each substance at several concentrations.
Regarding `ClC(Cl)C(Cl)(Cl)Cl`, the Potency result is “inactive”.

As for `Cc1ccc([N+](=O)[O-])[c]2c1[O][Hg]2`, the Potency was 13.3 µM (active).

On to `Clc1ccc(C2(Cn3cncn3)OCCO2)c(Cl)c1`, for which the Potency entry is “inactive”.

For `CCCCCCCCCCCCCCn1cc[n+](C)c1`, the Potency was 7.71 µM (active) and 1.7 µM (active).

`CC(C)N(C(=O)SC/C(Cl)=C/Cl)C(C)C`: the Potency entry was “inactive”.

Take `Brc1cccc(-c2ccccc2)c1`: the Potency entry was “inactive”.

`CCN(CC)CCc1c[nH]c2ccccc12`: the Potency result is “inactive”.

On to `CCC1COC(Cn2cncn2)(c2ccc(Cl)cc2Cl)O1` (configuration not stated), for which the Potency entry is “inactive”.

For the compound `Cc1cnc2c(C(=O)O)c(Cl)ccc2c1`, the Potency entry was “inactive”.

For the compound `CCC(C)c1cccc(C(C)CC)c1O` (configuration not stated), the Potency result was “inactive”.

For the compound `CCCCc1ccccc1`, the Potency result was “inactive”.

Take `CC(Cc1ccc(OCC(=O)O)cc1)NCC(O)c1csc(C(F)(F)F)n1` (configuration not stated): the Potency entry is “inactive”.

As to `CCC[CH2][Sn]([CH2]CCC)([CH2]CCC)[O][Sn]([CH2]CCC)([CH2]CCC)[CH2]CCC`, the Potency is 0.475 µM (active).

Regarding `COc1ccc2c(c1OC)C(=O)O[C@@H]2[C@H]1c2cc3c(cc2CCN1C)OCO3`, the Potency result is “inactive”.

For the compound `C=CCOC(=O)c1ccccc1N`, the Potency entry was “inactive”.

With `NC(=O)C(Cl)Cl`, the Potency result is “inactive”.

Take `CC1(C)[C@H](/C=C2\CCSC2=O)[C@@H]1C(=O)OCc1coc(Cc2ccccc2)c1`: the Potency entry is “inactive”.

For `C[C@]12CC[C@H]3[C@@H](CCC4=CC(=O)CC[C@@H]43)[C@@H]1CC[C@@H]2OC(=O)CCc1ccco1`, the Potency result is “inactive”.

With `O=[N+]([O-])c1ccc(CCl)cc1`, the Potency result was “inactive”.

Turning to `COc1cnc(OC)n2nc(NS(=O)(=O)c3c(OCC(F)F)cccc3C(F)(F)F)nc12`, the Potency result is “inactive”.

Take `CCNc1nc(NC(C)C(C)C)nc(SC)n1` (configuration not stated): the Potency result is “inactive”.

Consider `Nc1ccccc1-c1ccccc1`, for which the Potency result is “inactive”.

Regarding `CN1[C@@H]2CC[C@H]1CC(O)C2` (some centres not stated), the Potency result was “inactive”.

With `COC(=O)/C=C(\C)OP(=O)(OC)OC`, the Potency result is “inactive”.

Consider `CC(C)[C@@H](Nc1ccc(C(F)(F)F)cc1Cl)C(=O)OC(C#N)c1cccc(Oc2ccccc2)c1` (some centres not stated), for which the Potency result is “inactive”.

Consider `CN(C)c1ccc(N)cc1`, for which the Potency was 59.6 µM (active).

On to `O=C(Cl)c1ccccc1F`, for which the Potency result is “inactive”.

As to `CN/C(=N\[N+](=O)[O-])NCc1cnc(Cl)s1`, the Potency result was “inactive”.

Turning to `CC(C)C(Br)C(=O)NC(N)=O` (configuration not stated), the Potency result was “inactive”.

On to `CC(C)=CC1C(C(=O)OC(C#N)c2cccc(Oc3ccccc3)c2)C1(C)C` (configuration not stated), for which the Potency entry is “inactive”.

Consider `O=[N+]([O-])c1ccccc1-c1ccccc1`, for which the Potency entry is “inactive”.

For the compound `COC(=O)c1ccccc1S(=O)(=O)NC(=O)Nc1nc(C)nc(OC)n1`, the Potency result was “inactive”.

For `CNC(=O)/C=C(\C)OP(=O)(OC)OC`, the Potency entry was “inactive”.

On to `C#CCC1=C(C)C(OC(=O)C2C(C=C(C)C)C2(C)C)CC1=O` (configuration not stated), for which the Potency entry is “inactive”.

Regarding `COCCC#N`, the Potency result is “inactive”.

Take `O=S(=O)(O)F`: the Potency entry is “inactive”.

For the compound `Cc1c([N+](=O)[O-])cc2c(c1[N+](=O)[O-])C(C)(C)CC2(C)C`, the Potency entry was “inactive”.

Regarding `Cc1cccc(Cc2cnc[nH]2)c1C`, the Potency result was “inactive”.

System in the next test: not listed separately
Description: qHTS assay to identify small molecule agonists of the estrogen receptor beta (ER-beta) signaling pathway - cell viability counter screen (AID 1259380). Note: nearly all actives have a fitted effect of over 30% in size. The following applies: ER-beta-bla HEK293T viability, CellTiter-Glo luminescence, 16 h; series mostly up to 92.4 µM. The procedure, abridged:
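Viability of ER-beta-UAS-bla HEK293T cells was determined by CellTiter-Glo luminescence following 16 hr treatment with test compounds at 37C.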
For `ClC(Cl)C(Cl)(Cl)Cl`, the Potency result is “inactive”.

Regarding `Cc1ccc([N+](=O)[O-])[c]2c1[O][Hg]2`, the Potency is 4.22 µM (active).

For `Clc1ccc(C2(Cn3cncn3)OCCO2)c(Cl)c1`, the Potency entry was “inactive”.

With `CCCCCCCCCCCCCCn1cc[n+](C)c1`, the Potency was 30.7 µM (active) and 60.4 µM (active).

Take `CC(C)N(C(=O)SC/C(Cl)=C/Cl)C(C)C`: the Potency result was “inactive”.

Turning to `Brc1cccc(-c2ccccc2)c1`, the Potency result is “inactive”.

`CCN(CC)CCc1c[nH]c2ccccc12`: the Potency result is “inactive”.

Take `CCC1COC(Cn2cncn2)(c2ccc(Cl)cc2Cl)O1` (configuration not stated): the Potency entry was “inactive”.

Regarding `Cc1cnc2c(C(=O)O)c(Cl)ccc2c1`, the Potency result was “inactive”.

Consider `CCC(C)c1cccc(C(C)CC)c1O` (configuration not stated), for which the Potency entry was “inactive”.

For `CCCCc1ccccc1`, the Potency result is “inactive”.

For the compound `CC(Cc1ccc(OCC(=O)O)cc1)NCC(O)c1csc(C(F)(F)F)n1` (configuration not stated), the Potency entry was “inactive”.

Turning to `CCC[CH2][Sn]([CH2]CCC)([CH2]CCC)[O][Sn]([CH2]CCC)([CH2]CCC)[CH2]CCC`, the Potency is 1.06 µM (active).

Regarding `COc1ccc2c(c1OC)C(=O)O[C@@H]2[C@H]1c2cc3c(cc2CCN1C)OCO3`, the Potency result was “inactive”.

Regarding `C=CCOC(=O)c1ccccc1N`, the Potency is 30.8 µM (active).

With `NC(=O)C(Cl)Cl`, the Potency entry was “inactive”.

Consider `CC1(C)[C@H](/C=C2\CCSC2=O)[C@@H]1C(=O)OCc1coc(Cc2ccccc2)c1`, for which the Potency entry was “inactive”.

Turning to `C[C@]12CC[C@H]3[C@@H](CCC4=CC(=O)CC[C@@H]43)[C@@H]1CC[C@@H]2OC(=O)CCc1ccco1`, the Potency result is “inactive”.

As for `O=[N+]([O-])c1ccc(CCl)cc1`, the Potency result was “inactive”.

In the case of `COc1cnc(OC)n2nc(NS(=O)(=O)c3c(OCC(F)F)cccc3C(F)(F)F)nc12`, the Potency result was “inactive”.

`CCNc1nc(NC(C)C(C)C)nc(SC)n1` (configuration not stated): the Potency result was “inactive”.

As for `Nc1ccccc1-c1ccccc1`, the Potency was 48.3 µM (active).

As for `CN1[C@@H]2CC[C@H]1CC(O)C2` (some centres not stated), the Potency result was “inactive”.

In the case of `COC(=O)/C=C(\C)OP(=O)(OC)OC`, the Potency entry was “inactive”.

As to `CC(C)[C@@H](Nc1ccc(C(F)(F)F)cc1Cl)C(=O)OC(C#N)c1cccc(Oc2ccccc2)c1` (some centres not stated), the Potency result is “inactive”.

For `CN(C)c1ccc(N)cc1`, the Potency is 11.9 µM (active).

With `O=C(Cl)c1ccccc1F`, the Potency entry was “inactive”.

With `CN/C(=N\[N+](=O)[O-])NCc1cnc(Cl)s1`, the Potency entry is “inactive”.

For the compound `CC(C)C(Br)C(=O)NC(N)=O` (configuration not stated), the Potency entry was “inactive”.

For `CC(C)=CC1C(C(=O)OC(C#N)c2cccc(Oc3ccccc3)c2)C1(C)C` (configuration not stated), the Potency result is “inactive”.

As for `O=[N+]([O-])c1ccccc1-c1ccccc1`, the Potency result was “inactive”.

Regarding `COC(=O)c1ccccc1S(=O)(=O)NC(=O)Nc1nc(C)nc(OC)n1`, the Potency entry is “inactive”.

With `CNC(=O)/C=C(\C)OP(=O)(OC)OC`, the Potency result was “inactive”.

`O=S(=O)(O)F`: the Potency entry was “inactive”.

For `Cc1c([N+](=O)[O-])cc2c(c1[N+](=O)[O-])C(C)(C)CC2(C)C`, the Potency result is “inactive”.

Take `Cc1cccc(Cc2cnc[nH]2)c1C`: the Potency entry was “inactive”.
